Test results published in PubChem BioAssay (NCATS).
Results filed as inconclusive are left out. Activity calls are given as the source filed them. Calls come from the whole dose curve; as a rule, active = well fitted cell-killing curve with a large enough effect; inconclusive = small, poorly fitted or top-dose-only effect, or effect the other way; inactive = flat fitted curve, though single readings scatter.

Legend:
Experiment in all cases: Primary qHTS to identify gynecologic anti-cancer compounds using libraries of approved drugs and bioactive compounds (AID 1345084); note: nearly all actives have a fitted effect of over 55% in size
[1] = tested on: C33A; conditions: Gynecologic cancer cell panel viability, ATPlite luminescence, 48 h; series mostly up to 57.5 µM
Procedure, shortened: (§1)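 Cells, 1,000 per well, were allowed to settle for 16 h at 37 C before compound addition. Five concentrations were tested for 48 h, and viability was read by ATPlite luminescence after 15 min at room temperature.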

[2] = tested on: CAOV3; conditions: Gynecologic cancer cell panel viability, ATPlite luminescence, 48 h; series mostly up to 57.5 µM
Procedure, shortened: as §1

[3] = tested on: CASKI; conditions: Gynecologic cancer cell panel viability, ATPlite luminescence, 48 h; series mostly up to 57.5 µM
Procedure, shortened: as §1

[4] = tested on: Es-2; conditions: Gynecologic cancer cell panel viability, ATPlite luminescence, 48 h; series mostly up to 57.5 µM
Procedure, shortened: as §1

[5] = tested on: HeLa; conditions: Gynecologic cancer cell panel viability, ATPlite luminescence, 48 h; series mostly up to 57.5 µM
Procedure, shortened: as §1

[6] = tested on: Hek293T; conditions: Gynecologic cancer cell panel viability, ATPlite luminescence, 48 h, control line for the selectivity index; series mostly up to 57.5 µM
Procedure, shortened: as §1

[7] = tested on: JEG-3; conditions: Gynecologic cancer cell panel viability, ATPlite luminescence, 48 h; series mostly up to 57.5 µM
Procedure, shortened: as §1

[8] = tested on: OV90; conditions: Gynecologic cancer cell panel viability, ATPlite luminescence, 48 h; series mostly up to 57.5 µM
Procedure, shortened: as §1

[9] = tested on: PA-1; conditions: Gynecologic cancer cell panel viability, ATPlite luminescence, 48 h; series mostly up to 57.5 µM
Procedure, shortened: as §1
% is set by controls: 0 for no effect and ±100 for the full control effect.

CNC(=O)COC(=O)N1CCC(CCc2ccc(Cl)cc2)CC1
inactive: Potency [1] | Potency [2] | Potency [3] | Potency [4] | Potency [5] | Potency [6] | Potency [7] | Potency [8] | Potency [9]

CCCn1cc2c(nc(NC(=O)Nc3ccc(OC)cc3)n3nc(-c4ccco4)nc23)n1
inactive: Potency [1] | Potency [2] | Potency [3] | Potency [4] | Potency [5] | Potency [6] | Potency [7] | Potency [8] | Potency [9]

CCC/C=C/c1cc2c(C=O)c(O)c(CC=C(C)C)cc2o1
inactive: Potency [1] | Potency [2] | Potency [3] | Potency [4] | Potency [5] | Potency [6] | Potency [7] | Potency [8] | Potency [9]

C=C1CC[C@@H]2[C@](C)(CO)[C@H](O)CC[C@@]2(C)[C@@H]1CC(O)C1=CCOC1=O (some centres undefined)
inactive: Potency [1] | Potency [2] | Potency [3] | Potency [4] | Potency [5] | Potency [6] | Potency [7] | Potency [8] | Potency [9]

CC(C)NC(=O)N1CC[C@H](N=C2Nc3cc(F)ccc3N(CC(F)F)c3ccc(Cl)cc32)C1
inactive: activity change, negative = cytotoxicity [1] 7.02% [at 11.6 µM] | activity change, negative = cytotoxicity [2] -26.1% [at 11.6 µM] | activity change, negative = cytotoxicity [3] -4.9% [at 11.6 µM] | activity change, negative = cytotoxicity [4] 5.14% [at 11.6 µM] | activity change, negative = cytotoxicity [5] -4.91% [at 11.6 µM] | activity change, negative = cytotoxicity [6] 1.3% [at 11.6 µM] | activity change, negative = cytotoxicity [7] 13.8% [at 11.6 µM] | activity change, negative = cytotoxicity [8] 1.89% [at 11.6 µM] | activity change, negative = cytotoxicity [9] -24.1% [at 11.6 µM]

COC(=O)c1ccnc(-c2cc(C(=O)Nc3ccc(C4(N)CC4)cc3)ccn2)c1
inactive: Potency [1] | Potency [2] | Potency [3] | Potency [4] | Potency [5] | Potency [6] | Potency [7] | Potency [8] | Potency [9]

CCOc1cccc(NC(=O)c2ccc(N3CCCC3)c(C(F)(F)F)c2)c1
inactive: Potency [1] | Potency [2] | Potency [3] | Potency [4] | Potency [5] | Potency [6] | Potency [7] | Potency [8] | Potency [9]

C=C1C(=O)O[C@@H]2C[C@H](C)C3=CC(=O)[C@H](O)[C@@]3(C)C[C@H]12
inactive: Potency [1] | Potency [2] | Potency [3] | Potency [4] | Potency [5] | Potency [6] | Potency [7] | Potency [8] | Potency [9]

C=C1CC[C@@H](O)[C@]2(C)CC[C@H]3C(=C)C(=O)O[C@@H]3[C@@H]12
inactive: Potency [1] | Potency [2] | Potency [3] | Potency [4] | Potency [5] | Potency [6] | Potency [7] | Potency [8] | Potency [9]

CCC(C)C(=O)O[C@H]1[C@H](O)[C@@]2(COC(C)=O)C(CC1(C)C)C1=CCC3[C@@]4(C)CC[C@H](O[C@@H]5O[C@H](C(=O)O)[C@@H](O)[C@H](O)[C@H]5O)[C@@](C)(CO)C4CC[C@@]3(C)[C@]1(C)C[C@@H]2O (some centres undefined)
inactive: activity change, negative = cytotoxicity [1] -3% [at 11.6 µM] | activity change, negative = cytotoxicity [2] -4.8% [at 11.6 µM] | activity change, negative = cytotoxicity [3] 10.3% [at 11.6 µM] | activity change, negative = cytotoxicity [4] 5.26% [at 11.6 µM] | activity change, negative = cytotoxicity [5] 8.08% [at 11.6 µM] | activity change, negative = cytotoxicity [6] 5.16% [at 11.6 µM] | activity change, negative = cytotoxicity [7] 9.72% [at 11.6 µM] | activity change, negative = cytotoxicity [8] 0.006% [at 11.6 µM] | activity change, negative = cytotoxicity [9] 5.51% [at 11.6 µM]

O=C1Nc2ccccc2-c2nc3ccccc3c(=O)n2-c2c(O)cccc21
inactive: Potency [1] | Potency [2] | Potency [3] | Potency [4] | Potency [5] | Potency [6] | Potency [7] | Potency [8] | Potency [9]

C=C[C@](C)(O)CC[C@H]1C(C)=CC(=O)[C@H]2C(C)(C)CCC[C@]12C
inactive: Potency [1] | Potency [2] | Potency [3] | Potency [4] | Potency [5] | Potency [6] | Potency [7] | Potency [8] | Potency [9]

CCOc1ccc(-n2c([C@@H](C)N(Cc3cccnc3)C(=O)Cc3ccc(OC(F)(F)F)cc3)nc3ncccc3c2=O)cc1
inactive: Potency [1] | Potency [2] | Potency [3] | Potency [4] | Potency [5] | Potency [6] | Potency [7] | Potency [8] | Potency [9]

COc1ccc(CCO[C@@H]2O[C@H](CO[C@H]3OC[C@](O)(CO)[C@H]3O)[C@@H](OC(=O)/C=C/c3ccc(O)c(O)c3)[C@H](O[C@@H]3O[C@@H](C)[C@H](O)[C@@H](O)[C@H]3O)[C@H]2O)cc1OC
inactive: Potency [1] | Potency [2] | Potency [3] | Potency [4] | Potency [5] | Potency [6] | Potency [7] | Potency [8] | Potency [9]

O=C(Nc1ccccc1)c1ccc(Nc2nnc(-c3ccc(O)cc3)c3ccccc23)cc1
inactive: Potency [1] | Potency [2] | Potency [3] | Potency [4] | Potency [5] | Potency [6] | Potency [7] | Potency [8] | Potency [9]

CC(C)(C)[C@H](NC(=O)c1ccc(N)c(Cl)c1)C(=O)N1CCC[C@H]1C(=O)N[C@H](C#N)CC(=O)O
inactive: Potency [1] | Potency [2] | Potency [3] | Potency [4] | Potency [5] | Potency [6] | Potency [7] | Potency [8] | Potency [9]

Cc1cc(F)ccc1-c1nc(NCCN=C(N)NC#N)nc2c1ccc(=O)n2-c1c(F)cccc1F
inactive: Potency [1] | Potency [2] | Potency [3] | Potency [4] | Potency [5] | Potency [6] | Potency [7] | Potency [8] | Potency [9]

O=c1nc(-c2ccccn2)sc2ccccc12
inactive: Potency [1] | Potency [2] | Potency [3] | Potency [4] | Potency [5] | Potency [6] | Potency [7] | Potency [8] | Potency [9]

CC(C)=CCc1cc2c(cc1O)OC[C@H]1c3ccc(O)cc3O[C@@H]21
inactive: Potency [1] | Potency [2] | Potency [3] | Potency [4] | Potency [5] | Potency [6] | Potency [7] | Potency [8] | Potency [9]

CC(=O)C=C=C1C(C)(C)CC(O)CC1(C)O[C@@H]1O[C@H](CO[C@H]2OC[C@](O)(CO)[C@H]2O)[C@@H](O)[C@H](O)[C@H]1O (some centres undefined)
inactive: Potency [1] | Potency [2] | Potency [3] | Potency [4] | Potency [5] | Potency [6] | Potency [7] | Potency [8] | Potency [9]

CC(C)CCNc1ncccc1C(=O)N1CCN(Cc2ccccc2)CC1
inactive: Potency [1] | Potency [2] | Potency [3] | Potency [4] | Potency [5] | Potency [6] | Potency [7] | Potency [8] | Potency [9]
